This is a sample that favours compounds with a hit; in the whole collection about 2.4% have one here.
GLP1R ag: activates the human GLP-1 receptor | P43220 | HEK293 GLP-1R CRE-luciferase, luminescence, 4-6 h; cells express a hypersensitive GLP-1R form | Potency, µM (doses to about 45.6 µM), inactives show at the top dose activation, actives largely listed as activators | hit rate 0.007% among 380,000 | AID 624172; also: potency is read from the fitted curve at half-maximal effect; % of control where 0% means no effect
Target sequence (P43220 whole entry, looked up): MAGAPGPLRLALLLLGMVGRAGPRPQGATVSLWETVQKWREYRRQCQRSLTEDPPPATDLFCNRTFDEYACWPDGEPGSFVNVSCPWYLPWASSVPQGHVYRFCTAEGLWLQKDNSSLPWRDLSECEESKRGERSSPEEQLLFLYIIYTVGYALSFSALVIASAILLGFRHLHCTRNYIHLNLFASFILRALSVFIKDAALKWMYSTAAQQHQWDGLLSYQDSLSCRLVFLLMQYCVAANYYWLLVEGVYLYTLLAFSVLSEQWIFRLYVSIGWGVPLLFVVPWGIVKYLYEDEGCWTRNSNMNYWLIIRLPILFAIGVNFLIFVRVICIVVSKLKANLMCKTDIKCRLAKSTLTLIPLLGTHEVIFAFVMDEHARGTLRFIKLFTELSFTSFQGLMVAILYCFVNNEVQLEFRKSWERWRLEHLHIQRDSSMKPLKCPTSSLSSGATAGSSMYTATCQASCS
PTHR1 agonist: activates the human parathyroid hormone receptor PTHR1. HEK293 GP2 PTHR1 cells, GloSensor cAMP luminescence, 1 h. Q03431. Potency, µM (doses to about 115 µM), for the others: top-dose activation, usual class: activators. AID 743266. hit rate 0.075% among 410,000; also: potency is read from the fitted curve at half-maximal effect; nearly all actives have a fitted effect of over 55% in size
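HEK-293-derived GP2 cells expressing PTHR1 and a GloSensor cAMP reporter, 3,000/well, plated overnight, given luciferin plus IBMX (each 0.5 mM as added) for 1 h at 37 °C, then compound for 1 h at 37 °C. Luminescence was read after 15 min at room temperature.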
GLP1R cytotox: cytotoxic in the GLP-1 receptor inverse agonist counter-screen; HEK293 cAMP-luciferase reporter cells, luminescence, 24 h; Potency, µM (titrated, usually from 38.3 µM), for inactives: at the highest dose activity change, negative = inhibition, hits mostly inhibitors; hit rate 0.13% among 410,000; AID 624418;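 also: loss of luciferase light is scored as toxicity; potency is read from the fitted curve at half-maximal effect; % is scaled to controls: 0 for no effect and ±100 for the full control effect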
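Seeding density was 200 cells/uL; after overnight-length (12 h) culture, 23 nL compounds went on for 24 h at 37 °C. Readout used a luciferase detection reagent, luminescence taken after 12 min at room temperature.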
TRHR agonist-1: agonists of human TRH receptor | activation, % at 2 µM | hit rate 0.18% among 360,000 | TRHR cells, calcium flux fluo-8, FDSS agonist mode | AID 493084; in the data active = activation above about 30%; also: 0% is about no effect
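TRHR-expressing cells, plated overnight in medium with 10% serum, were loaded with fluo-8 calcium dye at room temperature. After a 10 s baseline, library compound was pin-added and calcium release was recorded kinetically (ex 480/em 530) as agonist response.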
GLP1R inv ag: GLP-1 receptor (human) inverse agonism; P43220; HEK293 GLP-1R CRE-luciferase, luminescence, 24 h; GLP-1R form is constitutively active; Potency, µM (highest dose often 38.3 µM), inactives show at the highest dose activity change, negative = inhibition, most hits filed as inhibitors; hit rate 1.6% among 410,000; AID 624417; also: potency is read from the fitted curve at half-maximal effect; % is scaled to controls: 0 for no effect and ±100 for the full control effect; nearly all actives have a fitted effect of over 55% in size
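Luminescence readout: a drop in cAMP-driven luciferase signal flags inverse agonism at a constitutively active GLP-1R stably expressed in HEK293. Compound exposure lasted 24 hr at 37 deg C, 5% CO2.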
TRHR enhancer-1: allosteric enhancers of human TRH receptor. P34981. TRHR cells, fluo-8 calcium fluorescence, EC20 TRH enhancement. enhancement, % at 2 µM. hit rate 0.66% among 360,000. AID 493056; in the data active = enhancement above about 30%; also: 0% is about no effect
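TRHR-expressing cells loaded with fluo-8 calcium dye were read kinetically (ex 480/em 530) during compound addition, then stimulated with an EC20 of TRH (10 nM final). Enhancement of the Gq-mediated intracellular calcium response was scored.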
TRHR enhancer-2: confirmation of human TRH receptor allosteric enhancers. shares compounds with TRHR enhancer-1. TRH receptor cell assay, enhancer confirmation qHTS. activity change, negative = inhibition, % at 46.1 µM. 970 tested, under 10 active;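 also: compound effect scored on response to added TRH at EC20 of 10 nM; 0% is about no effect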
TRHR agonist-2: human TRH receptor agonism confirmation; shares compounds with TRHR enhancer-1; TRHR-expressing cells, agonist activation read-out; Potency, µM (titrated, usually from 46.1 µM), without a hit: at the highest dose activation, most hits filed as activators; hit rate 8% among 970; AID 493078; also: potency is read from the fitted curve at half-maximal effect; 0% is about no effect; nearly all actives have a fitted effect of over 75% in size
The depositor's hits bear a star; i = inactive; ? = inconclusive; . = not tested or not shown; [ ] = dose if it differs, or a comment. Unless noted, calls follow the shape of the dose curve; as a rule, active = well fitted curve in the direction sought with a large enough effect; inconclusive = small, poorly fitted or top-dose-only effect, or another doubt; inactive = no such curve, though single readings can be large; an effect the other way counts as inactive or inconclusive.

SMILES	GLP1R ag	PTHR1 agonist	GLP1R cytotox	TRHR agonist-1	GLP1R inv ag	TRHR enhancer-1	TRHR enhancer-2	TRHR agonist-2
CN(Cc1ccon1)C(=O)CC1C(=O)NCCN1CC1CCCCC1 (configuration not stated)	13%	i	?	1	-4%	-10	.	.
Cc1cc(C)c(NC(=O)CN2CCN(S(=O)(=O)c3ccc4c(c3)OCCO4)CC2)c(C)c1	-2%	i	5%	.	-5%	.	.	.
Cc1noc(C)c1C(=O)OCC(=O)c1c[nH]c2ccccc12	11%	-10%	-16%	1	5%	14	.	.
O=Cc1c(NCc2ccco2)nc2ccccn2c1=O	12%	-2%	-3%	0	22%	46*	-7	4%
Cc1cc2nc(-c3ccc[nH]c3=O)n(Cc3ccc(F)cc3)c2cc1C	10%	-4%	2%	0	?	-8	.	.
CCCCNC(=O)C1(C)CCN1Cc1ccc(C#N)cc1 (configuration not stated)	2%	-1%	-3%	.	14%	.	.	.
COc1cc(Cl)c(C)cc1N1C(=O)CN(Cc2ccccc2)C1=S	2%	-25%	-32%	91*	?	-6	-4	0%
COc1cccc(CNC(=O)CN(c2ccc(C(C)C)cc2)S(=O)(=O)c2c(C)n[nH]c2C)c1	0%	-14%	-10%	-1	-29%	-2	.	.
CCN(CC)c1ccc(/C=C2\SC(N)=NC2=O)cc1	-3%	-7%	-2%	29	46%	27	1	?
COc1cccc(C(=O)Nc2ccccc2C(=O)OCc2cc(=O)n3nc(C)sc3n2)c1	.	i	7%	0	8%	-3	.	.
CCOC(=O)C1(CC2CC2)CCN(S(=O)(=O)C[C@]23CC[C@H](CC2=O)C3(C)C)CC1	-1%	-18%	-10%	34*	?	1	5	?
COc1cccc(N(C(=O)c2ccco2)C(C(=O)NC2CCCC2)c2ccc(N3CCOCC3)cc2)c1 (configuration not stated)	6%	-24%	14%	0	14%	3	.	.
Nc1nccnc1C(=O)OCc1nc2sc3c(c2c(=O)[nH]1)CCCC3	3%	i	-3%	0	43%	0	.	.
c1ccc(-c2cn3nc(-c4ccccc4)c(-c4ccccc4)nc3n2)cc1	6%	-2%[57.5 µM]	i	50*	-21%	-7	6	21µM*
CNC(=O)CSc1nnc(-c2cccs2)o1	-9%	9%[57.5 µM]	2%	0	-4%	-2	.	.
CC(C)OCCCNC(=O)Nc1cccc2ccccc12	-5%	-8%	-1%	0	-27%	-2	.	.
CN(C)Cc1c(C(=O)Nc2ccccc2)[nH]c2ccccc12	32%	-37%	-15%	0	-14%	0	.	.
COc1ccc(/C=N/n2c(-c3ccccc3)n[nH]c2=S)cc1	1%	-20%	?	0	?	49*	8	6%
O=[N+]([O-])c1ccc2sc(SCc3nc4ccccn4c3Br)nc2c1	.	.	.	-1	.	41*	-7	3%
COc1ccc(S(=O)(=O)N(C)C)cc1NC(C)C(=O)Nc1cccc(C#N)c1 (configuration not stated)	7%	i	-6%	0	3%	-5	.	.
Oc1c(/C=N/c2ccccn2)sc2ccccc12	7%	-48%	4%	7	-5%	41*	7	?
Cc1ccc2c(NC(=O)c3ccco3)cccc2n1	0%	i	-2%	0	32%	42*	-1	0%
Cc1ccccc1OCC(O)CN1CCN(c2ccc(Cl)cc2)CC1 (configuration not stated)	3%	-47%	-3%	1	?	51*	4	0%
COC(=O)NNC(=O)C12CC3CC(CC(C3)C1)C2	-2%	i	-8%	0	8%	23	.	.
CSc1nnc(N2C(=O)C(O)=C(C(=O)c3ccco3)C2c2ccccc2)s1 (configuration not stated)	-1%	-17%	69%	30	-4%	2	7	6%
SMILES	GLP1R ag	PTHR1 agonist	GLP1R cytotox	TRHR agonist-1	GLP1R inv ag	TRHR enhancer-1	TRHR enhancer-2	TRHR agonist-2
Cc1cccc(C(=O)Oc2ccccc2C(=O)N2CCOCC2)c1	0%	i	-3%	0	-20%	52*	-1	1%
O=C1/C(=C/c2ccc(O)cc2)SC(=S)N1CC1CCCO1 (configuration not stated)	16%	-12%	-25%	39*	-17%	16	-6	?
CCOC(=O)/C(C#N)=C/c1cccc(F)c1	1%	-6%	2%	43*	17%	9	3	7%
Cc1cccc(N2CCN(C(=O)NC3CCCCC3)CC2C)c1 (configuration not stated)	10%	-5%	-7%	0	?	42*	-9	2%
Cc1cccc(N2CCN(C(=O)COc3cc4oc(=O)cc(C)c4cc3Cl)CC2)c1C	0%	-3%	-13%	0	-14%	70*	0	0%
Cc1cccc(C)c1OCCCCN1CCNCC1	6%	-16%	-2%	-1	?	-2	.	.
Cn1c(=O)c(N)c2c3c(c(Br)ccc31)C(=O)c1ccccc1-2	-4%	-5%	2%	60*	75%	-5	-5	18µM*
COc1ccc(OC)c(/C=C2\NC(=O)NC2=O)c1	-4%	i	5%	-1	-35%	-2	.	.
Cn1c(=O)n(C)c2cc(NC(=O)COc3ccc(F)cc3)ccc21	8%	-45%	-9%	0	20%	-1	.	.
CCc1nc2ccc(C(=O)Nc3cccc(C(C)=O)c3)cc2nc1CC	0%	i	-15%	-1	16%	1	.	.
O=S(=O)(NCC1CCCO1)c1ccc(Cl)cc1 (configuration not stated)	9%	i	1%	0	16%	46*	-2	1%
O=C(Nc1ncccn1)C1=C(O)c2ccccc2S(=O)(=O)N1Cc1ccccc1	-3%	i	14%	1	10%	-1	.	.
